Experimental data as given in PubChem BioAssay (NCI).
About 83,000 compounds went through this panel and 20% of them were active in at least one assay; those are over-represented in the sample as a whole.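 Plates (96-well) were seeded with cells, treated with compound at one concentration, and incubated for 48 hours before percent growth was determined.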 Values without a mark were called inactive. Active and inactive are the calls of the source.

The molecules below were run on NCI-H460 lung (assay: NCI-60 one-dose screen, 48 h (100 = growth as untreated, 0 = no growth, -100 = all killed)). Details: 10 µM.
Procedure: Growth inhibition of the NCI-H460 human Non-Small Cell Lung tumor cell line is measured as a screen for anti-cancer activity. Cells are grown in 96 well plates and exposed to the test compound for 48 hours. Compounds are tested at a single concentration, which is 10^-5 M for most compounds. The reported endpoint is percent growth (GI% or GIPRCNT), where numbers from 0 - 100% represent growth inhibition, and numbers from -100% - 0 represent cell death. For example, a value of 40 represents 60% growth inhibition. A value of 0 means no net growth occurred over the course of the experiment. A value of -40 indicates 40% of cells at the beginning of the experiment died by the end of the experiment. A value of -100 means all cells are dead at the end of the experiment.
NCI-60 Human Tumor Cell Lines Screen was performed using the standard one-dose NCI protocol, which is described in more detail at https://dtp.cancer.gov/discovery_development/nci-60/default.htm.
Compounds with GIPRCNT values below 10 were considered active. Activity score was based on GIPRCNT using the following formula: […]
Score is 0 for GIPRCNT values of 100 or above, 50 for GIPRCNT values of 0, and 100 for GIPRCNT values of -100.
Molecule `O=C1CCC(N2Cc3c(NCc4ccc(-c5ccccc5)cc4)cccc3C2=O)C(=O)N1` (stereo not given) has a growth of 36.4%.
`COc1ccc2nc(Nc3cccc(NC(=O)c4ccc(CN5CCN(C)CC5)c(C(F)(F)F)c4)c3)ccc2c1` was tested, and the growth was -84.5% (active).
Molecule `Cc1cc(=O)oc2cc(OCCCCOc3ccc(/C=C/C(=O)Nc4ccccc4[N+](=O)[O-])cc3)ccc12` has a growth of 119%.
With `Cn1cc(/C=N/Nc2cccc(Cl)n2)c2ccccc21` the growth was 63.8%.
`O=C(Nc1nc2ccc([N+](=O)[O-])cc2s1)Nc1cc(Cl)ccc1I` was tested, and the growth was -2.31% (active).
Work on `CCCSc1nc(NC2CC2)c(C#N)c(-c2ccc(OC)cc2)n1` yielded a growth of 85.6%.
`COc1ccc(/C=C/C(=O)c2ccc(NC(=O)CN3C(=O)NC(C)(c4ccccc4)C3=O)cc2)cc1` (stereo not given) was tested, and the growth was 102%.
`Cc1ccn2c(C(=O)c3ccccc3)cc(-c3cc(-c4ccc(N(C)C)cc4)c(C#N)c(N)n3)c2c1` was tested, and the growth was 56%.
In the case of `Cc1ccc(C(=O)N/C(=C2/OCCN2C)[P+](c2ccccc2)(c2ccccc2)c2ccccc2)cc1`, the growth is reported as 83.8%.
In the case of `O=C(c1ccc([N+](=O)[O-])c([N+](=O)[O-])c1O)n1[nH]c(=O)c2ccccc2c1=O`, the growth is reported as 44.8%.
Work on `CCOC(=O)C1=C(N)N(c2ccccc2)C2=C(C(=O)CC(C)(C)C2)C1c1ccccc1OC` (stereo not given) yielded a growth of 115%.
`COc1ccc(-c2cc(-c3cc(C(=O)c4ccc(Br)cc4)n4ccc(C)cc34)nc(N)c2C#N)cc1` gave a growth of 84.7%.
Molecule `COc1ccc(NC(=O)Cn2c(/C=C/c3ccc(N(C)C)cc3)nc3ccccc3c2=O)cc1` has a growth of 19.5%.
In the case of `Cc1nc(Nc2nc(C)c3ccc(OCCN4CCOCC4)cc3n2)[nH]c(=O)c1C`, the growth is reported as 2.14% (active).
With `Cc1noc2c(Cc3ccc([N+](=O)[O-])cc3)nn(CC(=O)N/N=C/c3ccc(Br)cc3)c(=O)c12` the growth was 81.5%.
`COc1cc(-c2nc3cc(Cl)c(Cl)cc3[nH]2)ccc1OCc1nnc(-c2ccc(Br)cc2)o1` was tested, and the growth was 22.9%.
With `CN1CCN(Cc2ccc(C(=O)Nc3cccc(Nc4ccc5cc(O)ccc5n4)c3)cc2C(F)(F)F)CC1` the growth was -74.6% (active).
Molecule `Cc1cc2c(c(O)c1Br)-c1ncoc1C(=O)[C@]1(C)CC[C@H](C(C)C)[C@H]21` has a growth of 18.4%.
`O=C(Nc1cccc(-c2cn(-c3ccc4oc(=O)ccc4c3)nn2)c1)Nc1cc(C(F)(F)F)cc(C(F)(F)F)c1` showed a growth of 27.8%.
`N#Cc1c(-c2ccc(Cl)cc2)cc(-c2ccccc2)nc1OCc1ccccc1` was tested, and the growth was 51.9%.
`O=c1[nH][nH]c(Nc2ccccc2)c1N=Nc1ccc(F)cc1` gave a growth of 101%.
In the case of `CC(=O)Nc1ccc(-c2cn(-c3cccc(C(=O)Nc4ccc(Cl)c(C(F)(F)F)c4)c3)nn2)cn1`, the growth is reported as -73.3% (active).
Work on `N#Cc1ccc(-c2nn(-c3ccc(C(=O)O)cc3)cc2CNc2cccc(Br)c2)cc1` yielded a growth of 37.8%.
`CCCCCCCCCCCCCCCCCCCC(=O)NCCc1c[nH]c2ccc(OC(=O)CCCC(=O)OCCOOCCOOCCOOCCOOCCOOCCOOCCOOCCOOCCOOCCOOCCOOCCOC)cc12` showed a growth of 50.4%.
With `O=C(Nc1ccc(OCC(=O)c2ccccc2)cc1)Nc1ccc(Cl)c(C(F)(F)F)c1` the growth was 18.4%.
In the case of `O=C1Nc2ccc(F)cc2/C1=C/c1cccc(OCc2ccccc2)c1`, the growth is reported as 7.06% (active).
`COc1ccc([C@H]2C(C(=O)c3ccc(Cl)cc3)C3(N[C@@H]2c2ccccc2)C(=O)Nc2ccc(Br)cc23)cc1` (stereo not given in full) was tested, and the growth was -44.4% (active).
`COc1ccc2ncc(C#Cc3cncc(C(=O)Nc4ccc(CN5CCN(C)CC5)c(C(F)(F)F)c4)c3)n2n1` was tested, and the growth was -75.3% (active).
`O=C(NC(=S)N1CCN(c2ncnc3c2cnn3-c2ccccc2)CC1)c1ccc(Cl)cc1` showed a growth of 53.3%.
Molecule `COc1ccc(C(=O)CSc2nnc(-c3c[nH]c4ccccc34)n2-c2ccccc2)cc1` has a growth of 65.5%.
In the case of `COc1ccc(-c2nc(S(=O)(=O)c3ccccc3)c(S(C)(=O)=O)o2)cc1`, the growth is reported as 75.9%.
For `C=CC(=O)Nc1ccc(C(=O)/C=C/c2ccc(N(C)CCF)cc2)c(O)c1`, the growth was -9.21% (active).
Work on `O=C1Nc2cc(-c3ccc(NC(=O)c4cccc([N+](=O)[O-])c4)cc3)ccc2/C1=C/c1ccc[nH]1` yielded a growth of 103%.
For `CN1CCN(c2ccc(C(=O)/C=C/c3ccc(OC(F)F)cc3)cc2)CC1`, the growth was 49.2%.
`CN1C(=O)N(C)C2SC(N/N=C/c3cccs3)=NC21` (stereo not given) showed a growth of 13.2%.
For `C[C@H]1[C@H](C)CC[C@]2(COC(=O)CCC(=O)NCC#CCN3CCNCC3)CC[C@]3(C)C(=CC[C@@H]4[C@@]5(C)CCCNC(C)(C)[C@@H]5CC[C@]43C)[C@H]12`, the growth was 9.64% (active).
In the case of `COc1ccc2c(c1)N=C(C(=O)O)/C2=C/c1sc(Nc2ccc(O)cc2)nc1O`, the growth is reported as 82.3%.
Work on `Cc1cc(C)nc(SCC(=O)Nc2ccc(S(N)(=O)=O)cc2)n1` yielded a growth of 134%.
In the case of `COc1ccc(CN2[C@@H](C(=O)NCc3ccc(C(=O)NO)cc3)Cc3c([nH]c4ccccc34)[C@@H]2C2CC2)cc1`, the growth is reported as 13.7%.
With `COc1ccc(Nc2nc(N)n(Cc3cccc(Br)c3)n2)cc1` the growth was -17.6% (active).
